“And” between values parts separate entries of the source, which are not always exact repeats. Identical values can stand only once. Out of some 5,600 compounds screened, about 150 (2.7%) showed an effect of 50% or more. Only a selection was taken, and strong results are over-represented in it overall. Starred links: 1 amine or outer side, 2 acyl side, 3 side chain; linkers in the order of their positions; H or OH if unused. Positions of bridges follow the written chain, without caps; N, C: chain ends. Non-standard residues stand in square brackets, D forms with d. Residues, ends and D or L forms follow the SMILES beside them. ξ: configuration not given here. *: point of attachment. hTyr(3S-OH,4S-OH,3'-OSO3H) = N[C@H](C(=O)O)[C@H](O)[C@@H](O)c1ccc(O)c(OS(=O)(=O)O)c1; Orn(4R-OH,5R-OH) = O=C([C@H](C[C@@H](O)[C@@H](O)N[*:3])N[*:1])[*:2]; Pro(3S-OH,4S-Me) = C[C@H]1CN[C@H](C(=O)O)[C@H]1O; X1 = CCCCCOc1ccc(-c2cc(-c3ccc(C(=O)*)cc3)no2)cc1; Gln(3R-OH) = NC(=O)C[C@@H](O)[C@H](N)C(=O)O; Hyp = O=C(O)[C@@H]1C[C@@H](O)CN1; ξThr(3R) = C[C@@H](O)C(N)C(=O)O
Key:
[1] = biological target: T1, Protein deacetylase HDAC6 (Homo sapiens) (UniProt Q9UBN7); details: at 10 µM
T1 sequence (whole entry): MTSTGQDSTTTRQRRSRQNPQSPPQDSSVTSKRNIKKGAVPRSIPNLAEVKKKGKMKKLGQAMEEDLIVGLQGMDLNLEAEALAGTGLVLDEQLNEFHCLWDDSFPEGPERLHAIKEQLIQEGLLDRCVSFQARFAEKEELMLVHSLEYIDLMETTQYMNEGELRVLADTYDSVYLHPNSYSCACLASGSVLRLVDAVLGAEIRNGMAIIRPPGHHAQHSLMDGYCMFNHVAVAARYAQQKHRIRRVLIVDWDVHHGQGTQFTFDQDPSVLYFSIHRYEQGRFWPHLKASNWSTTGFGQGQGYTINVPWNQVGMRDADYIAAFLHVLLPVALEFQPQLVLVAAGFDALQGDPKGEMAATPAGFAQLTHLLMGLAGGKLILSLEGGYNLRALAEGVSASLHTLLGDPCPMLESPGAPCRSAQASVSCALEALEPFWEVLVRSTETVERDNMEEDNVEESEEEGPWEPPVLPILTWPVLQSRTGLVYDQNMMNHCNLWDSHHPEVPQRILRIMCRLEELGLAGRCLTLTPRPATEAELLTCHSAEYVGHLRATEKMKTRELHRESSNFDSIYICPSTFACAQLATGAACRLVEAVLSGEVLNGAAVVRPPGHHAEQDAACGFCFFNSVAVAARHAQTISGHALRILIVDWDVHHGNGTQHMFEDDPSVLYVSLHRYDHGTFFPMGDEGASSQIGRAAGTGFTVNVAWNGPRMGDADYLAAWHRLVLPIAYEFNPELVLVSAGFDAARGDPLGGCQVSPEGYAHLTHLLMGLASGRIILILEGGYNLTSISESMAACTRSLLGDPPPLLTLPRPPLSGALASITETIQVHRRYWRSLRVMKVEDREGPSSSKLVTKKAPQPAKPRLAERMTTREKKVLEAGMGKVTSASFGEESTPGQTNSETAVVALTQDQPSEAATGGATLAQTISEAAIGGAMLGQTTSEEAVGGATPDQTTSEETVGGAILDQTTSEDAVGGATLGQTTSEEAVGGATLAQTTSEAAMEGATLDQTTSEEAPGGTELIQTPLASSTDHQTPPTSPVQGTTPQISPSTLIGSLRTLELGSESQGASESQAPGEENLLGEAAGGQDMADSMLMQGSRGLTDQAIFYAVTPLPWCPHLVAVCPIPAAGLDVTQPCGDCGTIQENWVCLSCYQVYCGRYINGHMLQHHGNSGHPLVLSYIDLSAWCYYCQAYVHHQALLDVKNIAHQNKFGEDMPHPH

[2] = biological target: Protein deacetylase HDAC6 (Homo sapiens) (UniProt Q9UBN7); details: at 10 µM; remark: listed apart in the source

Compound	inhibition [1]	inhibition [2] [%]
NC[C@H]1O[C@H](O[C@H]2[C@H](O)[C@@H](O[C@H]3O[C@H](CO)[C@@H](O)[C@H](N)[C@H]3O)[C@H](N)C[C@@H]2N)[C@H](N)C[C@@H]1O	-5.82%	–
GADOTERIDOL, CHEMBL1200593	–	-0.37
CS(=O)(=O)c1ccc(-c2cnc(N)c(C(=O)Nc3ccccc3)n2)cc1	2.63%	–
COc1ccc(Nc2ccn(-c3ccccc3)n2)cc1	66.8%	–
CC(=O)N1CCC[C@H]1C(=O)N[C@@H](Cc1cnc[nH]1)C(=O)N[C@@H](CO)C(=O)N[C@@H](CS)C(=O)N[C@@H](CC(N)=O)C(N)=O (Ac-PHSCN-NH2)	-4.4%	–
CN1CCN(Cc2ccc(Nc3ncc(Cl)c(Nc4ccccc4S(=O)(=O)N(C)C)n3)cc2)CC1	-1.57%	–
CC(C)CCC[C@@H](C)[C@H]1CC[C@H]2[C@@H]3CCC4=CC(=NO)CC[C@]4(C)[C@H]3CC[C@]12C	4.46%	–
CCCCCOc1ccc(-c2cc(-c3ccc(C(=O)N[C@H]4C[C@@H](O)[C@@H](O)NC(=O)[C@@H]5[C@@H](O)[C@@H](C)CN5C(=O)[C@H]([C@H](O)CC(N)=O)NC(=O)[C@H]([C@H](O)[C@@H](O)c5ccc(O)c(OS(=O)(=O)O)c5)NC(=O)[C@@H]5C[C@@H](O)CN5C(=O)C([C@@H](C)O)NC4=O)cc3)no2)cc1 (stereo partly drawn) (X1-[Orn(4R-OH,5R-OH)][ξThr(3R)][Hyp][hTyr(3S-OH,4S-OH,3'-OSO3H)][Gln(3R-OH)][Pro(3S-OH,4S-Me)]; lactam 1-C)	4.51%	–
COc1cccc(OC)c1-c1ccc(C[C@H](NC(=O)c2c(Cl)cccc2Cl)C(=O)O)cc1	-2.4%	–
CN1C(=O)N(c2cc(Cl)cc(Cl)c2)C(=O)[C@@]1(C)Cc1ccc(Br)cc1	-0.75%	–
O=C(O)c1cc(/N=N/c2ccc(O)c(C(=O)O)c2)ccc1O	95.1%	–
c1ccc(CCNc2nc(-c3ccccc3)cs2)cc1	83.7%	–
Cc1cn2c(N)c(Cl)cc(C(=O)NCC3CCN(CC(C)C)CC3)c2n1	4.88%	–
CCc1nc2c(C)nc(C)cc2n1-c1ccc(CCNC(=O)NS(=O)(=O)c2ccc(C)cc2)cc1	-2.18%	–
CS(=O)(=O)Nc1ccc(-c2coc3cc(OCc4cccc(C(=O)O)c4)ccc3c2=O)cc1	57.5%	–
CCOC(=O)C1=C(N)Oc2ccc(Br)cc2[C@H]1[C@H](C#N)C(=O)OCC	13.4%	–
O=C(CCBr)N1CC[N+]2(CC1)CC[N+]1(CCN(C(=O)CCBr)CC1)CC2	0.06%	–
CN1C(=O)C(N2CCCCC2)S/C1=C\C(=O)O (stereo not drawn)	0.03%	–
CCO[C@@H](Cc1ccc(OCCn2c(C)ccc2-c2ccc(SC)cc2)cc1)C(=O)O	46.3%	–
CS(=O)(=O)c1ccc(-c2cn3ccccc3n2)cc1	78.9%	–
N#Cc1cc(-c2n[nH]c(-c3ccncc3)n2)ccn1	61.8%	–
OCCCCO	-0.89%	–

Compound	inhibition [1]	inhibition [2] [%]
O=C(O)c1ccccc1S	-3.38%	–
O=C(NCc1ccc(OC(F)(F)F)cc1)C1c2ccccc2C(=O)N1C1CCOCC1 (stereo not drawn)	1.11%	–
Cc1cc(/C=C2\SC(=O)N(c3ccccc3)C2=O)c(C)n1-c1cccnc1	66.1%	–
O=C(/C=C/c1cccc(F)c1)NC1CC1	8.47%	–
CC(=O)SCCC(=O)N1C(C)CCCC1C(=O)O (stereo not drawn)	7.82%	–
Cc1ccc(-c2nn(C(C)(C)CNC(=O)c3ncccc3C)c3ncnc(N)c23)cc1	6.88%	–
N#Cc1cnc2c(Cl)cc(NCc3cn(CCN4CCCCCC4)nn3)cc2c1Nc1ccc(F)c(Cl)c1	-2.34%	–
c1cnc(NCc2ccc(CNc3ncccn3)cc2)nc1	0.03%	–
Miriplatin, CHEMBL4303713	–	-1.16
N#CC(c1ccccc1)(c1ccccc1)c1ccccc1Cl	-3.49%	–
CCCSc1ccc2[nH]c(NC(=O)OC)nc2c1	41.8%	–
COc1cc(NC(=O)c2ccccn2)ccc1Cl	94.4%	–
O=C(Nc1ccc(S(=O)(=O)Nc2ccccc2Cl)c(Cl)c1)c1ccccn1	13.9%	–
COc1cccc(-n2nc(C(=O)O)cc2-c2ccc(C3CCCCC3)c(Cl)c2)c1	1.57%	–
CO/N=C(\C(=O)N[C@@H]1C(=O)N2C(C(=O)O)=C(C)CS[C@H]12)c1csc(N)n1	1.72%	–
CC(=O)OC[C@H](N)C(=O)O	3.65%	–
Cc1c(NC(=O)c2cc3c(s2)CCCC3)cccc1-c1cn(C)c(=O)c(Nc2ccc(C3C(=O)N(C)CCN3C)cc2)n1 (racemic)	-2.69%	–
O=C(OCCO)c1ccccc1O	0.47%	–
CNC(=O)c1ccccc1Nc1nc(Nc2ccc3c(c2OC)CCC[C@H](N2CCN(CCO)CC2)C3)ncc1Cl	83%	–
CCC1OC(=O)CC(O)C(C)C(OC2OC(C)CC(N(C)C)C2O)C(CC=O)CC(C)C(=O)/C=C/C2(C)OC2C1C (stereo not drawn)	10.6%	–
Nc1ncnc2c1c(-c1ccc(Oc3ccccc3)cc1)nn2C1CCCC1	-1.59%	–
O=C(CC1CC(c2ccc(F)cc2F)=NO1)N1CCOCC1 (racemic)	64.3%	–

Compound	inhibition [1]	inhibition [2] [%]
PHENYLMERCURIC ACETATE, CHEMBL1333953	–	62
CN[C@@H]1[C@@H](O[C@H]2O[C@H](CO)[C@@H](N)[C@H](O)[C@H]2O)O[C@H]2C[C@@H](N)[C@H](O[C@H]3[C@H](O)[C@@H](O)[C@H](N)C[C@@H]3N)O[C@@H]2[C@@H]1O	10.2%	–
O=c1c2c[nH]c3ccccc3c-2nn1-c1ccc(Cl)cc1	37.8%	–
Cc1cc(O)c2c(c1)C(=O)c1cc(O)cc(O)c1C2=O	90.2%	–
CN1CCN(c2ccc3[nH]c(-c4ccc5[nH]c(-c6ccc(O)cc6)nc5c4)nc3c2)CC1	5.09%	–
CC(C)(C)c1ccc(O)cc1	-5.54%	–
Cc1ccc(S(=O)(=O)Nc2ccc3c(c2)c(C(=O)C(F)(F)F)cn3CC(=O)N[C@@H](CC(C)C)C(=O)O)cc1	-4.82%	–
C#CC1(OCC(O)CN2CCN(c3cccc(C(F)(F)F)c3)CC2)CCCCC1 (stereo not drawn)	3.19%	–
O=C(OCC(COC(=O)c1cccnc1)(COC(=O)c1cccnc1)COC(=O)c1cccnc1)c1cccnc1	-1.03%	–
CCOC(=O)[C@H](CCc1ccccc1)N[C@@H](C)C(=O)N1Cc2cc(OC)c(OC)cc2C[C@H]1C(=O)O	-3.25%	–
C=CC(C)(O)CC[C@@H]1[C@@]2(C)CCCC(C)(C)C2CC[C@@]1(C)O (stereo partly drawn)	-4.8%	–
CC(NC(=O)[C@@H](N)Cc1ccc(O)cc1)C(=O)NCC(=O)N(C)[C@@H](Cc1ccccc1)C(=O)N[C@H](CO)CC[S+](C)[O-] (stereo in doubt)	2.35%	–
C[C@H](Nc1cc(NS(=O)(=O)N2CCC2)nc(SCc2cccc(F)c2F)n1)[C@@H](O)CO	-3.66%	–
Cc1oc(-c2ccccc2)nc1CCOc1ccc(CC2SC(=O)NC2=O)c2sccc12 (stereo not drawn)	-4.87%	–
CC(C)C(=O)SCCCCC[C@H](NC(=O)OC(C)(C)C)C(=O)NC12CC3CC(CC(C3)C1)C2	52.4%	–
O=C(Nc1cnc(Cl)nc1)c1ccc(F)c(F)c1	-4.2%	–
COCc1nnc(N2CC(Oc3ccc(F)cc3Cl)C2)n1-c1ccc(OC)nc1	-0.3%	–
CCOC(=O)Nc1nc2ccccc2[nH]1	20.3%	–
Cc1cn2nc([C@@H]3CCCCN3C(=O)c3cc(Cl)ccc3NS(C)(=O)=O)cc2nc1N1CC[C@H](N)C1	-2.52%	–
CN1[C@H]2C[C@H](OC(=O)[C@H](CO)c3ccccc3)C[C@@H]1[C@@H](O)C2 (racemic)	0.83%	–
CC(C)c1c2cc(-c3ccnc(N[C@H]4CC[C@H](NC5CCOCC5)CC4)n3)ccc2nn1C	1.08%	–
SATRAPLATIN, CHEMBL3833367	–	-6.7

Compound	inhibition [1]	inhibition [2] [%]
O=C(O)CC1CC(c2ccccc2)=NO1 (stereo not drawn)	-4.54%	–
c1ccc(OCc2ccc(CCCN3CCOCC3)cc2)cc1	22.1%	–
CNC(=O)N(C)N=O	-4.29%	–
gallium-triquinolin-8-olate, CHEMBL4303465	–	8.35
O=C(/C=C/c1ccc2ccccc2n1)c1ccncc1	77.3%	–
NC[C@H]1O[C@H](O[C@H]2[C@H](O[C@@H]3O[C@H](CO)[C@@H](O)[C@H]3O)[C@@H](O)[C@H](N)C[C@@H]2N)[C@H](N)[C@@H](O)[C@@H]1O	-5.95% and -3.47%	–
CC(C)Oc1ccc(-c2nn([C@@H](C)c3oc4ccc(F)cc4c(=O)c3-c3cccc(F)c3)c3ncnc(N)c23)cc1F	2.17%	–
C[C@H]1O[C@@H](O[C@H]2CC[C@@]3(C)[C@H](CC[C@@H]4[C@@H]3C[C@@H](O)[C@]3(C)[C@@H](C5=CC(=O)OC5)CC[C@]43O)C2)C[C@H](O)[C@@H]1O[C@H]1C[C@H](O)[C@H](O[C@H]2C[C@H](O)[C@H](O[C@@H]3O[C@H](CO)[C@@H](O)[C@H](O)[C@H]3O)[C@@H](C)O2)[C@@H](C)O1	-2.28%	–
CN1C[C@@H]2CN(c3ccc(-c4ccccc4)nn3)C[C@@H]2C1	57.6%	–
O=C(Oc1ccccc1)c1ccccc1O	59.6%	–
CCCCCCCCC(=O)N[C@H](CN1CCCC1)[C@H](O)c1ccc2c(c1)OCCO2	6.86%	–
COc1cc(O)c(C(=O)c2ccccc2)cc1S(=O)(=O)O	2.56%	–
O=C(N[C@H](Cc1ccccc1)C(=O)O)c1sc2cc(F)ccc2c1Cl	-0.15%	–
c1cc(-c2cnn3cc(-c4ccc(N5CCNCC5)cc4)cnc23)c2cccnc2c1	-3.93%	–
O=C(Nc1ccccc1C(=O)Nc1ccc(CCO)cc1)c1ccc([N+](=O)[O-])cc1	19.2%	–
COCCN(C(=O)c1cc(OC)c(OC)c(OC)c1)c1nc(-c2ccccc2)cs1	-3.54%	–
O=C(CCCS)NC1CCN(C(=O)COc2ccc(Cl)cc2Cl)CC1	7.84%	–
O=C(Nc1ccc(Cl)cc1)Nc1ccc(Cl)c(Cl)c1	-2.56%	–
COc1ccc(-c2cnc3c(-c4cccc5ncccc45)cnn3c2)cc1	-5.32% and -3.01%	–
Cn1ncc2c(N3CCOCC3)nc(-c3cccc(O)c3)nc21	-1.99%	–
O=C(c1cc(S(=O)(=O)Nc2ccccc2F)c(F)cc1Cl)N1CCN2CCC[C@@H]2C1	-3.32%	–
c1cc(-c2cnn3cc(-c4ccc(OCCN5CCCCC5)cc4)cnc23)ccn1	60.7%	–
